Consider three compounds from PubChem BioAssay AID651598 (Sanford-Burnham Center for Chemical Genomics, 2012).

Several values for one entry are separate records, joined by “and”; a condition that tells them apart may be missing. Equal entries are not always repeated.

For this assay, the target named is Apelin receptor (Homo sapiens) (UniProt P35414). Briefly: APJ beta-arrestin recruitment blockade alongside CXCR6 – cell-based, DiscoveRx, panel, CHO-K1, counter-screen for CXCR6 antagonist project, SAR follow-up (AID 651598). The following applies: CHO-K1 PathHunter beta-arrestin luminescence, antagonist mode; run 2, at 80 µM (top of the series).
Apelin receptor (Homo sapiens), sequence (P35414 whole entry, looked up): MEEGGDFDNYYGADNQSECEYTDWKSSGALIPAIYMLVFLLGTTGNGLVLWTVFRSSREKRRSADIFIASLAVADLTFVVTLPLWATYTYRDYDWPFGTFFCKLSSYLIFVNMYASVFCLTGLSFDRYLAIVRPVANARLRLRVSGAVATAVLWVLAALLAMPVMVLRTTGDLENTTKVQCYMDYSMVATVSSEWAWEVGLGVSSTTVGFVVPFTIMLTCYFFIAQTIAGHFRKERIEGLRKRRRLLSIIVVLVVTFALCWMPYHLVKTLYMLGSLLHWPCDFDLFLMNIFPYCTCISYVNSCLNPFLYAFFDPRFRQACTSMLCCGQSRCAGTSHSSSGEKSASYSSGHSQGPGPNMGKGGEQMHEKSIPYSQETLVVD
As for `COc1cc(C(=O)NC2CCN(CC(=O)Nc3ccccc3)CC2)cc(OC)c1OC`, the inhibition is 4.86%.

`COc1cc(C(=O)NC2CC3CCC(C2)N3CC(=O)Nc2ccccc2)cc(OC)c1OC` (stereo not drawn): the inhibition is -3.64% and 3.22%.

On to `COc1cc(C(=O)NC2CC3CCCC(C2)N3CC(=O)Nc2ccccc2)cc(OC)c1OC` (stereo not drawn), for which the inhibition is 11.6% and 7.3% and -8.97%.
